Experimental findings from PubChem BioAssay are described below.

Test [1] deals with Nuclear receptor coactivator 3 (Homo sapiens) (UniProt Q9Y6Q9). In words: NCOA3 GAL4-fusion reporter inhibition – cell-based, luminescence, quadruplicate, confirmation (AID 588792).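 Note: 0% = DMSO treated cells and 100% = gossypol at 36 µM.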 Particulars: HEK293 GAL4-SRC3 luciferase reporter, at 3.6 µM, active compounds read high. (A reporter such as luciferase makes a cellular process visible.)
For test [2], the system named is transactivating tegument protein VP16 (Human herpesvirus 1), Gal4-VP16 luciferase reporter. In words: repression of VP16-driven luciferase reporter – cell-based, luminescence, high throughput, counter-screen for SRC3 inhibitor project (AID 588794; in the data active = inhibition above about 30%). To be noted: mammalian cells, at 3.6 µM, active compounds read high.

A number with no mark means an inactive call. Active and inactive are the calls of the source.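 Rule for the calls, unless noted: active = mean inhibition over 43.08%, the solvent-only control mean plus 3 SD; inactive = the rest.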

Nuclear receptor coactivator 3 (Homo sapiens), sequence (Q9Y6Q9 whole entry, looked up, the tested form may be a part): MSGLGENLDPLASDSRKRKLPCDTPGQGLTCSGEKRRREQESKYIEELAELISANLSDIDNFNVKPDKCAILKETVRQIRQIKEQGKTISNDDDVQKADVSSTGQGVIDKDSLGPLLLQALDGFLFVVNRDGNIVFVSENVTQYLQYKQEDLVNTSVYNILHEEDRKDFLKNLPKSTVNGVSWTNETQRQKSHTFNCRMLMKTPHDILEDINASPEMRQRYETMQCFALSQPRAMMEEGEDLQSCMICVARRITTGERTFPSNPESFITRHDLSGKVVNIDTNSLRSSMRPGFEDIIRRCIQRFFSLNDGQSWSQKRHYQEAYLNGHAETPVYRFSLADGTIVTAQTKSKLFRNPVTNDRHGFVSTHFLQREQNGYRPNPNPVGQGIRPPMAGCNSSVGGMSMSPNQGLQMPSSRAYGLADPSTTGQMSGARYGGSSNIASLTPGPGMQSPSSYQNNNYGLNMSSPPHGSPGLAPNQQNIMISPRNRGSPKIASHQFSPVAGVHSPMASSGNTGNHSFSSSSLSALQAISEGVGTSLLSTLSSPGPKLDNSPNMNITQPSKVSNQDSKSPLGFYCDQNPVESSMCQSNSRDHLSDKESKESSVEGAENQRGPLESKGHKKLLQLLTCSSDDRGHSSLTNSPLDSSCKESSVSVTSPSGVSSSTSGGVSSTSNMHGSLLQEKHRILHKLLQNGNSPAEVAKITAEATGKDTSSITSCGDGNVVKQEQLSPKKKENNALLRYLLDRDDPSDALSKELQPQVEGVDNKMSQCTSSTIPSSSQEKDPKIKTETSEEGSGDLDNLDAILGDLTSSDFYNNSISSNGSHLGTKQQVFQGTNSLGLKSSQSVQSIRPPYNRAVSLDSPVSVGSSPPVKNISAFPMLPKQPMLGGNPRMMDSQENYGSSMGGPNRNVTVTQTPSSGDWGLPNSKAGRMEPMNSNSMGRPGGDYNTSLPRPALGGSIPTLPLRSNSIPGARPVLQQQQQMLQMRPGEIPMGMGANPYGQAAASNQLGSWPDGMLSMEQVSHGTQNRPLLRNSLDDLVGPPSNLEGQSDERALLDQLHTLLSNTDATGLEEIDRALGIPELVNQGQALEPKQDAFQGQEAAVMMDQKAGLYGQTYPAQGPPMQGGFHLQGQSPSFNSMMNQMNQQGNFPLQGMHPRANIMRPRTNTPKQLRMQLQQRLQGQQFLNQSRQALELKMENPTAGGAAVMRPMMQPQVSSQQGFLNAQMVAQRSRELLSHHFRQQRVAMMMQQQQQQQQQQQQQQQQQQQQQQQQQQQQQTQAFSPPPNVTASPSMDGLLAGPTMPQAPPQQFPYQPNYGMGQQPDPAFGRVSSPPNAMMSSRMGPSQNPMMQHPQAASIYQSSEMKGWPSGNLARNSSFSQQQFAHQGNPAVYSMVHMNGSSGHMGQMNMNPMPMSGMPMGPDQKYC

For orientation: inhibition means the drop in the measured response relative to a control, in per cent. `COc1cc(C(=O)N/N=C/c2coc3ccc(Cl)cc3c2=O)ccc1O`: the inhibition in test [1] was 24.2%; in test [2], 15.9%.
For `CCOc1ccc(-c2cc(C)n3nc(C(N)=O)cc3n2)cc1` the same measures were 32.9% and 23.3%.
For `CCOC(=O)N1CCC(NC(=O)C2CCCN(Cc3nc(-c4ccc(CC)cc4)oc3C)C2)CC1` (configuration not stated) the same measures were 18.7% and 33.9% (active).
For `CCCCNS(=O)(=O)c1ccc(S(=O)(=O)NCc2ccncc2)cc1`, the inhibition in test [1] is 16.5%; in test [2] it was 25.1%.
For `CC(=O)c1c(C(C)=O)c(C)n(-c2ccc3ncccc3c2)c1C` the same measures were 15.4% and 6.55%.
With `CC12CN3CC(C)(CN(C1)C3c1ccccc1F)C2` (configuration not stated), the inhibition in test [1] is 2.53%; in test [2], 4.18%.
On the same counts, the results for `O=C(NCc1ccccc1)c1c(Cl)nc(Cl)c(Cl)c1Cl` are 42.1% and 21.9%.
For `COc1ccc(C(=O)NCC(=O)OCc2c(Cl)cccc2Cl)cc1OC` the same measures were -0.66% and 1.22%.
On the same counts, the results for `CC(C)C(=O)N1CCN(c2ccc(NC(=O)COc3ccccc3[N+](=O)[O-])cc2)CC1` are 12.7% and 28.6%.
Consider `c1ccc(-n2nnnc2NCCCN2CCOCC2)cc1`, for which the values for the inhibition in test [1] and in test [2] were -14.3% and -8.35%, respectively.
On the same counts, the results for `CCOc1cccc(/C=N/NC(=O)c2cc(-c3cccn3C)n[nH]2)c1O` are 26% and 40% (active).
On the same counts, the results for `OC[C@H]1O[C@@H](Oc2ccc(O)cc2)[C@H](O)[C@@H](O)[C@@H]1O` are 7.6% and -4.32%.
On to `O=S(=O)(CC(CN1CCCCC1)N1CCCCC1)c1ccc2ccccc2c1` (configuration not stated), for which the inhibition in test [1] was 4.5%; in test [2], 6.94%.
For `O=S(=O)(NC1=NCCC1)c1cccc(NS(=O)(=O)c2ccc(OC(F)(F)F)cc2)c1` the same measures were -6.28% and -8.52%.
For `Cc1cc(C(=O)Nc2ccncc2)c(C)o1` the same measures were 8.35% and -9.44%.
On the same counts, the results for `Cc1ccc(NC2=C/C(=N/S(=O)(=O)c3cccs3)c3ccccc3C2=O)cc1` are 85% (active) and 82% (active).
`CSc1ncccc1C(=O)NCc1nnc2ccccn12`: the inhibition in test [1] was 3.35%; in test [2] it was -2.69%.
For `Cc1ccc(-n2cccn2)c(CN2CCCC(C(=O)c3sccc3C)C2)c1` (configuration not stated) the same measures were 18.9% and 32.1% (active).
For `O=C(NC(=S)NNC(=O)c1ccccc1O)c1ccc(F)cc1` the same measures were 19% and 9.84%.
On the same counts, the results for `CCOC(=O)CC/C(C)=N\N=C1\SC(CC(=O)O)C(=O)N1c1ccccc1` (configuration not stated) are 0.21% and -4.68%.
Turning to `CC(=O)Nc1cccc(C(=O)/C=C/c2ccc(Br)cc2)c1`, the inhibition in test [1] is 10.8%; in test [2], 11%.
`Cc1ccc(C)c(N2CCN(C(=O)C34CC5CC(C3)CC(n3nnc(C)n3)(C5)C4)CC2)c1`: the inhibition was 3.92% in test [1] and 29.6% (active) in test [2].
For `C[C@H](NC(=O)Nc1ccccc1F)C(=O)O` the same measures were 5.66% and 3.39%.
For `CC(=O)N1CCc2cc(S(=O)(=O)NCCC(=O)NCCc3ccc(Cl)cc3)ccc21` the same measures were -9.13% and 1.52%.
On the same counts, the results for `Cc1c(P(=S)(c2ccccc2)c2ccccc2)[n+]2ccccc2n1CCc1ccccc1` are 25.9% and 22%.
Take `O=C(N/N=C\c1c(O)ccc2ccccc12)c1ccc(Cn2cccn2)o1`: the values for the inhibition in test [1] and in test [2] were 49.1% (active) and 39.5% (active), respectively.
On the same counts, the results for `O=c1[nH]oc2cc(Cl)ccc12` are 3.14% and -1.43%.
For `CCN(CC)CCCNc1nc2ccccc2c2nc(-c3ccncc3)nn12` the same measures were -2.05% and 41.3% (active).
On to `Cc1ccc(C(=O)OCC(=O)Nc2sccc2C(N)=O)cc1NC(=O)c1ccco1`, for which the inhibition in test [1] was 18.4%; in test [2], 11.5%.
For `Cc1ccsc1C(=O)C1CCCN(Cc2cccn2-c2ccc(Cl)cn2)C1` (configuration not stated) the same measures were -3.2% and 23.2%.
Turning to `COc1cccc(/C=N/Nc2cc(-n3nc(C)cc3-c3ccccc3)ncn2)c1O`, the inhibition is 28.9% in test [1] and -9.27% in test [2].
For `COc1ccc2c(c1)-c1c(ssc1=S)C(C)(C)N2S(=O)(=O)c1ccc(C)cc1` the same measures were 2.95% and 13.9%.
Take `Nc1cccc2c1C(=O)N(C(=O)c1cccc(S(=O)(=O)N3CCCCCC3)c1)C2=O`: the results for the inhibition in test [1] and in test [2] were 1.95% and -5.22%, respectively.
On the same counts, the results for `FC(F)(F)c1cccc(-c2nc3nc(Cl)c(Cl)nc3[nH]2)c1` are -12% and 31.5% (active).
As for `CCOC(=O)c1c(NC(=O)COc2cccc3c2CCN(C)C3=O)sc2c1CCC2`, the inhibition in test [1] was -1.43%; in test [2], 10.2%.
For the molecule `O=C(NNC(=S)NCc1ccccc1)c1ccc2c(c1)OCO2`, the inhibition is -11.1% in test [1] and -11.7% in test [2].
For `COc1cccc(-c2csc3ncnc(Sc4nnnn4C)c23)c1` the same measures were 5.54% and 21.9%.
Turning to `CC(=NNC(=O)c1ccncc1)c1ccc2ccccc2c1O`, the inhibition in test [1] was 45.1% (active); in test [2], 32.6% (active).
On the same counts, the results for `C/C(=N\NC(=O)c1c(C)nc2ccccn12)c1ccc(O)cc1O` are 52.7% (active) and 55.2% (active).
Turning to `Cc1ccc(CNC(=O)CCc2ccc(S(=O)(=O)NC3CCCCC3)cc2)cc1`, the figures for the inhibition in test [1] and in test [2] were 0.11% and 0.04%, respectively.
On the same counts, the results for `COc1ccc(OC)c(Nc2nc(N)nc(CCl)n2)c1` are 15.4% and 4.74%.
For `CN1C(=O)C2(C(C#N)=C(N)N(c3cc(Cl)cc(Cl)c3)C3=C2C(=O)CC(C)(C)C3)c2ccccc21` (configuration not stated) the same measures were 46.5% (active) and 25.6%.
On the same counts, the results for `Oc1cccc2ccc(Nc3ccccn3)nc12` are 3.4% and -8.03%.
Turning to `CC1CCC(C(C)C)C(OC(=O)Cn2c(-c3ccc(Br)cc3)[n+](C)c3ccccc32)C1` (configuration not stated), the inhibition in test [1] is 3.76%; in test [2] it was 35.8% (active).
On the same counts, the results for `Cc1oc(S(=O)(=O)N(C)C)cc1C(=O)Nc1ccc(Cl)cc1` are -1.4% and 8.66%.
For `COc1cc2c(ccc3cc(OC)c(OC)c(O)c32)cc1O` the same measures were 56.5% (active) and -4.29%.
On the same counts, the results for `Cc1[nH]c2ccccc2c1C(=O)CN1C(=O)NC2(CC(C)CC(C)(C)C2)C1=O` (configuration not stated) are 11.9% and -5.15%.
Consider `COc1ccc(CCNc2ncnc3sccc23)cc1OC`, for which the inhibition is 12% in test [1] and 42.6% (active) in test [2].
Take `C#CC(=O)N(c1cc(OC)ccc1OC)C(C(=O)NC1CCCC1)c1cccs1` (configuration not stated): the results for the inhibition in test [1] and in test [2] were 49.7% (active) and 7.33%, respectively.
As for `Cc1nc(Nc2ccc3c(c2)OCCO3)c2nnn(Cc3ccccc3Cl)c2n1`, the inhibition in test [1] is 22.1%; in test [2] it was -3.54%.
On the same counts, the results for `COc1cc(OC)cc(-c2nn[nH]n2)c1` are -10.5% and -1.27%.
